Measured potencies and affinities stand elsewhere. Calls of active or inactive are those of the source.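 Rule for the calls: active = signal drop with fitted half-maximal dose at most twice the top valid dose, active in every repeat; inconclusive = repeats disagree, or flat partial inhibition, or poor fit; inactive = inactive in every repeat, including opposite effects.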
These compounds were tested against Caspase-3 (Homo sapiens) (UniProt P42574) (assay: caspase-3 enzyme inhibitors, selectivity check, dose response, selectivity assay for caspase-6 allosteric inhibitor project, biochemical, fluorescence, cherry-picked samples (AID 743291)). Conditions: Recombinant caspase-3, Z-DEVD-R110 cleavage fluorescence; series mostly up to 35 µM.
Sequence of Caspase-3 (Homo sapiens) (P42574 whole entry, looked up): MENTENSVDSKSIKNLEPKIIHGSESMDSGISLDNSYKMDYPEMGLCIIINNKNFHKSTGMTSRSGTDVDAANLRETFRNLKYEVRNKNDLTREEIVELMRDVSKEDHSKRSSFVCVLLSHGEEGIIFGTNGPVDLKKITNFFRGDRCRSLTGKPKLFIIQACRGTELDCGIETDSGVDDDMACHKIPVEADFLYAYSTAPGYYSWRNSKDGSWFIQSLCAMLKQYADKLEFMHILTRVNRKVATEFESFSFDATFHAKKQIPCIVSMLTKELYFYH

outcome, inactive:
COc1ccc(C(=O)OCC(=O)Nc2ncc([N+](=O)[O-])s2)cc1OC, CCOc1c(O)ccc(/C=C2\SC(=S)NC2=O)c1[N+](=O)[O-], CCCCNC(=O)c1nc(C2CCNCC2)oc1-c1cccc(C(F)(F)F)c1, [O-][n+]1onc2c1CCc1c-2nn(-c2ccccc2Cl)[n+]1[O-], Nc1cc2c(cc1Br)[nH]c(=O)c1ccccc12, O=S(=O)(O)c1cc(O)c2cc(Nc3ccccc3)ccc2c1, COc1cc(NC(C)CCCN)c2ncccc2c1 (stereo not drawn), O=P(c1ccccc1)(c1ccccc1)c1cc(S(=O)(=O)O)ccc1O, O=C1NC(=O)C(=Cc2ccccc2[N+](=O)[O-])S1, CN(CC(=O)Nc1ccccc1Cl)C(=O)COC(=O)c1ccc([N+](=O)[O-])s1, Nc1c(O)cccc1C(=O)O, COCCN(C(=O)COC(=O)c1cc2c(s1)CCC2)c1c(N)n(Cc2ccccc2)c(=O)[nH]c1=O, COc1cc(NC(C)CCCNC(C)C)c2ncccc2c1OC (stereo not drawn), O=C(O)Cc1ccc(-n2cccc2)cc1, O=C(COC(=O)c1ccc([N+](=O)[O-])s1)Nc1ccc(F)cc1, C/C(CC(=O)N1CCCC1)=N\NC(=O)c1cc2ccccc2cc1O, Nc1ccc(Nc2ccccc2)c(S(=O)(=O)O)c1, CCCSC1=N/C(=C\c2ccc([N+](=O)[O-])o2)C(=O)S1, O=C(O)CCc1ccc(-c2ccc(Br)cc2)n1CC(=O)O, O=c1[nH]c(Nc2ccccc2Cl)cc2ccccc12, Nc1cc2nn(-c3ccccc3)nc2cc1Cl, Cc1ccc(NC(=O)CN(C)C(=O)c2cccc(-n3cccc3)c2)cc1, Oc1cc(O)cc(C=Cc2ccc(O)c(O)c2)c1, CNS(=O)(=O)c1cccc(C(=O)OCC(=O)N2c3ccccc3NC(=O)C2(C)C)c1, O=C(O)/C(=C\c1ccc(Cl)c([N+](=O)[O-])c1)c1ccc(S(=O)(=O)N2CCCC2)s1, COc1ccccc1NC(=O)COC(=O)c1ccc([N+](=O)[O-])s1, CN(CC(=O)Nc1c(Cl)cccc1Cl)C(=O)c1cccc(-n2cccc2)c1, O=C(O)CC(CCc1ccccc1)OC1OC(CO)C(O)C(O)C1O (stereo not drawn), Cc1c(CCC(=O)O)c(=O)oc2c(C)c(OCc3ccccc3Cl)ccc12, O=c1c(O)cccc2cc(O)c(O)c(O)c12, CCOC(=O)[C@H](Cc1c[nH]c2ccccc12)NC(=O)CN=[N+]=[N-], Cc1c(NC(=O)C(C)OC(=O)c2ccc([N+](=O)[O-])s2)c(=O)n(-c2ccccc2)n1C (stereo not drawn), O=c1ccc2c(-c3ccccc3S(=O)(=O)O)c3ccc(O)c(O)c3oc-2c1O, COc1cc(NC(=O)COC(=O)c2ccc([N+](=O)[O-])s2)cc(OC)c1OC, Nc1cc(S(=O)(=O)O)cc([N+](=O)[O-])c1O, COc1ccc(NC(=O)CN(C)C(=O)c2cccc(-n3cccc3)c2)cc1, Cc1ccc(S(=O)(=O)Nc2csc(C)c2C(=O)O)cc1, COc1ccc(S(=O)(=O)Nc2cc(Sc3ncn[nH]3)c(O)c3ccccc23)cc1
